Bioassay records as filed in PubChem BioAssay.
SK-BR-3 tox 24h: SK-BR-3 proliferation inhibitors. viability, % at 10 µM. AID 847. 0.47% of 41,000 active. SK-BR-3 viability, CellTiter-Glo ATP luminescence, 24 h; hits give low values;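 active = viability at or below the median of all test compounds minus 3 SD, in both replicates if run twice, cut at about 45% in these data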;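 note: 100% = median untreated cell wells and 0% = median positive control drug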
Her2 expr inh: lowers expression of human Her2 kinase | P04626 | SKBR-3 HER2 protein level, AlphaScreen, 18-24 h; hits give low values | HER2 level % of control, % at 10 µM | 0.69% of 65,000 active | AID 645;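 active = HER2 level under 5% of the carrier-only control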;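 note: 100% = DMSO carrier and 0% = 500 nM PU-H71 HSP90 inhibitor; lower value means stronger loss of Her2 protein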
Jurkat viability: cytotoxicity toward Jurkat cells | inhibition, % at 4 µM | 1.2% of 56,000 active | Jurkat E6.1 viability, ATP luminescence, 48 h | AID 463;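 active = inhibition above the mean inhibition of all tested compounds plus 3 SD, cut at about 28% in these data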
* hit, by the source's call. An excerpt weighted towards active compounds, which were near 1.9% of everything screened.

How did CC(=O)Nc1ccc(S(=O)(=O)N2CCN(c3nc(NC4CCCC4)c4ccccc4n3)CC2)cc1 do in these assays?
SK-BR-3 tox 24h: 41*; Her2 expr inh: -9.2*; Jurkat viability: 2

What do the screens show for `CCOc1ccc2nc(SCc3ccc(C(=O)OC)o3)[nH]c2c1`?
Her2 expr inh: 47

What do the screens show for `Cc1c(C(=O)OCc2ccccc2)[nH]c2c1C(=O)CC(c1ccco1)C2` (stereo unspecified)?
Her2 expr inh: 45; Jurkat viability: 98*

What do the screens show for `O=C(Nc1ccncc1)c1cccc(F)c1`?
SK-BR-3 tox 24h: 82; Her2 expr inh: 81; Jurkat viability: -7

What do the screens show for `CCOC(=O)CN1C(=O)C(O)(CC(=O)c2cccc(OC)c2)c2ccccc21` (stereo unspecified)?
SK-BR-3 tox 24h: 89; Her2 expr inh: 82; Jurkat viability: 4

How did CCCn1c(C)nc2c(c1=O)c1nc3ccccc3nc1n2-c1ccc2c(c1)OCCO2 do in these assays?
SK-BR-3 tox 24h: 114; Her2 expr inh: 95; Jurkat viability: 4

How did CCOC(=O)C1(Nc2nccs2)Sc2ccccc2NC1=O (stereo unspecified) do in these assays?
Her2 expr inh: 85; Jurkat viability: 83*

How did C=CCNC(=O)C1CC(=O)N(c2ccc(OCC(=O)Nc3ccccc3)cc2)C1 (stereo unspecified) do in these assays?
SK-BR-3 tox 24h: 96; Her2 expr inh: 88; Jurkat viability: 4

Results for COc1ccc(C)cc1Nc1cc(C)nc2nc(C)nn12 ?
Her2 expr inh: 93; Jurkat viability: 36*

Results for CCCS(=O)(=O)N1CCCC(C(=O)N2CCN(C(=O)OCC)CC2)C1 (stereo unspecified) ?
Her2 expr inh: 54; Jurkat viability: 2

What do the screens show for `CC12C=CC3(CN(Cc4ccccc4)C(=O)C3C1C(=O)NCc1ccco1)O2` (stereo unspecified)?
Her2 expr inh: 125

What do the screens show for `Cc1c(C(=O)OCCOC(C)C)[nH]c2c1C(=O)CC(c1ccco1)C2` (stereo unspecified)?
Her2 expr inh: 42; Jurkat viability: 100*

How did CCOC(=O)C1CCN(CC(=O)Nc2c(C(=O)OC)[nH]c3ccccc23)CC1 do in these assays?
SK-BR-3 tox 24h: 91; Her2 expr inh: 108; Jurkat viability: 10

How did CCN1CCN(C(c2cccs2)C(C)NC(=O)C(C)C)CC1 (stereo unspecified) do in these assays?
Her2 expr inh: 119; Jurkat viability: 2

How did O=C(Nc1nc(-c2cccnc2)cs1)c1ccc(S(=O)(=O)N2CCOCC2)cc1 do in these assays?
SK-BR-3 tox 24h: 86; Her2 expr inh: 71; Jurkat viability: 3

How did COCCOC(=O)c1[nH]c2c(c1C)C(=O)CC(c1ccc(N(C)C)cc1)C2 (stereo unspecified) do in these assays?
SK-BR-3 tox 24h: 75; Her2 expr inh: 79; Jurkat viability: -4

How did N#Cc1c(N2CCOCC2)nc(N2CCCCC2)c2c1CCN(C1CCCCC1)C2 do in these assays?
SK-BR-3 tox 24h: 90; Her2 expr inh: 75

Results for O=C(Nc1ccc(N2CCCCC2)cc1)c1ccccc1 ?
Her2 expr inh: 83; Jurkat viability: 10

Results for CCOC(=O)c1ccccc1NC(=O)Cn1c(-c2nonc2N)nc2ccccc21 ?
SK-BR-3 tox 24h: 68; Her2 expr inh: 51; Jurkat viability: 98*

Results for O=C(NCc1ccc2c(c1)OCO2)C1CCN(C(=O)Nc2ccc(Cl)cc2)CC1 ?
SK-BR-3 tox 24h: 95; Her2 expr inh: 69; Jurkat viability: -1

How did CCOc1ccc(-c2[nH]ncc2-c2ccc(OC)c(OC)c2)c(O)c1 do in these assays?
SK-BR-3 tox 24h: 93; Her2 expr inh: 46; Jurkat viability: 92*

Results for CC1CCCCN1C(=O)C12CCC(C)(/C(=N/O)C1)C2(C)C (stereo unspecified) ?
SK-BR-3 tox 24h: 81; Her2 expr inh: 83

What do the screens show for `CCOC(=O)C1CCN(CC(=O)Nc2c(C(=O)OC)[nH]c3ccc(Cl)cc23)CC1`?
SK-BR-3 tox 24h: 95; Her2 expr inh: 81; Jurkat viability: 44*

How did CN(C)C(=O)CSc1cccc2cccnc12 do in these assays?
SK-BR-3 tox 24h: 86; Her2 expr inh: 92; Jurkat viability: 9

What do the screens show for `Clc1ccc(OCc2nnc3n2N=C(c2ccc4c(c2)OCCO4)CS3)c(Cl)c1`?
SK-BR-3 tox 24h: 89; Her2 expr inh: 58; Jurkat viability: 3

What do the screens show for `Cc1c(NC(=O)c2cccc(F)c2)c(=O)n(-c2ccccc2)n1C`?
SK-BR-3 tox 24h: 94; Her2 expr inh: -26*; Jurkat viability: -3

Results for O=C1CC(c2cccc(Cl)c2)Cc2nc(N3CCN(c4ccccc4)CC3)ncc21 (stereo unspecified) ?
SK-BR-3 tox 24h: 94; Her2 expr inh: 83; Jurkat viability: 4

What do the screens show for `CC(C)(C)NC(=O)c1sccc1C(=O)O`?
Her2 expr inh: 90

What do the screens show for `N#CCSc1nc2cc(C(=O)N3CCC(C(N)=O)CC3)ccc2c2nc3ccccc3n12`?
Her2 expr inh: -1.2*; Jurkat viability: 18

How did Cc1cc(C)n(-c2nnc3n2N=C(c2ccccc2)CS3)n1 do in these assays?
SK-BR-3 tox 24h: 99; Her2 expr inh: 81; Jurkat viability: 8

How did CN(C)c1ccc(C=Nc2ccc(N(C)C)cc2)cc1 do in these assays?
SK-BR-3 tox 24h: 93; Her2 expr inh: 99

What do the screens show for `Cc1cc(C)c2ccc(C)[n+]([O-])c2c1O`?
Her2 expr inh: 109; Jurkat viability: -5

How did COc1ccc(C)cc1NC(=O)c1cnc2sccn2c1=O do in these assays?
Her2 expr inh: 91; Jurkat viability: -3

Results for CCn1c(SCC(=O)c2ccc(OC)cc2)nnc1C(C)NC(=O)c1ccc(OC)cc1 (stereo unspecified) ?
SK-BR-3 tox 24h: 97; Her2 expr inh: 88; Jurkat viability: 3

What do the screens show for `CC(C)(C)n1nnnc1C(c1cccnc1)N1CCN(C2CCCCC2)CC1` (stereo unspecified)?
SK-BR-3 tox 24h: 71; Her2 expr inh: 100; Jurkat viability: 8

How did CCN(C(=O)c1cc2cc(OC)ccc2oc1=O)c1ccccc1 do in these assays?
SK-BR-3 tox 24h: 90; Her2 expr inh: 108; Jurkat viability: 1

What do the screens show for `CCOC(=O)c1c(N)nn(C(=O)C(C)C)c1-c1ccccc1`?
SK-BR-3 tox 24h: 101; Her2 expr inh: 116; Jurkat viability: -4

What do the screens show for `COc1cc2c(cc1OC)CN(C(=O)CSc1nnc(C)s1)CC2`?
SK-BR-3 tox 24h: 97; Her2 expr inh: 96; Jurkat viability: -10

How did CCn1c(SC(=O)NC2CCCCC2)nnc1-c1cccs1 do in these assays?
Her2 expr inh: 78; Jurkat viability: 3

Results for O=C(NCC1CCCO1)C1CCC(CNS(=O)(=O)c2ccccc2)CC1 (stereo unspecified) ?
Her2 expr inh: 107; Jurkat viability: -3

What do the screens show for `O=C(CSc1nnnn1C1CC2CCC1C2)Nc1ccnc2ccccc12` (stereo unspecified)?
SK-BR-3 tox 24h: 84; Her2 expr inh: 101; Jurkat viability: 100*

How did COCCCn1c(C2CCCCC2)nc2oc3cc(OC)ccc3c(=O)c2c1=O do in these assays?
SK-BR-3 tox 24h: 90; Her2 expr inh: 80; Jurkat viability: -2

What do the screens show for `COc1ccc2c(c1)sc1nc(-c3ccccc3)cn12`?
SK-BR-3 tox 24h: 96; Her2 expr inh: 67; Jurkat viability: 100*

Results for Cc1cc(C)cc(NC2=NC3(CCCCC3)N=C(N)N2)c1 ?
Her2 expr inh: 77; Jurkat viability: 66*

How did O=C1C(=O)N(CCCN2CCOCC2)C(c2cccs2)/C1=C(/O)c1ccc2c(c1)OCO2 (stereo unspecified) do in these assays?
SK-BR-3 tox 24h: 91; Her2 expr inh: 131
